Only some compounds are listed: those with a hit (about 11% of all), similar ones and a draw of the others.
ALDH1A1 inh: blocks purified human ALDH1A1 activity; Potency, µM (doses to about 75.3 µM), without a hit: top-dose activity, negative = inhibition, most hits filed as inhibitors; 220,000 compounds, 7.3% hits; Purified ALDH1A1, NADH fluorescence, propionaldehyde substrate; AID 1030; active = well fitted inhibition curve with a large enough effect, not every such curve was filed as active; inconclusive = small, poorly fitted or top-dose-only effect, or another doubt; inactive = no such curve, though single readings can be large or run the other way;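 note: potency is the fitted concentration of half-maximal effect; plate controls were no enzyme wells and a reference inhibitor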
NPSR antag: neuropeptide S receptor (human) antagonism, cAMP | Q6W5P4 | CHO-NPSR cells, cAMP TR-FRET, antagonist mode | Potency, µM (titrated, usually from 38.3 µM), for inactives: at the highest dose activity change, negative = inhibition, actives largely listed as inhibitors | 220,000 compounds, 1% hits; note: potency is the fitted concentration of half-maximal effect; nearly all actives have a fitted effect of over 50% in size
Target sequence (Q6W5P4 whole entry, looked up): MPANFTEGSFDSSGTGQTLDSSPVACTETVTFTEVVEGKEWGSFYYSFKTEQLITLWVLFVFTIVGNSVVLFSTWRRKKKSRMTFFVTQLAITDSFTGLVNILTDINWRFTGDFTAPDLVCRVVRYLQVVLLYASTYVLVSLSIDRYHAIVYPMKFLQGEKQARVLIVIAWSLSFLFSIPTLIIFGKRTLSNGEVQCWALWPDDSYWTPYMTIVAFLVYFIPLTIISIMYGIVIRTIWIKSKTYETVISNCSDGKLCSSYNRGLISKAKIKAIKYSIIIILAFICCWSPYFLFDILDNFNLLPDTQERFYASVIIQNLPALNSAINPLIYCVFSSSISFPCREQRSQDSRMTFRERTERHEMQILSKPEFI
IMPase Li cell: cell-permeable IMPase inhibitors with lithium potentiation; CHO-M1 cells, IP1 TR-FRET (IP-One), carbachol + lithium; Potency, µM (titrated, usually from 59.4 µM), without a hit: at the top dose activity, negative = IMPase inhibition, actives largely listed as inhibitors; 210,000 compounds, 0.35% hits;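 note: IP1 builds up when IMPase is blocked and the TR-FRET signal falls; potency is the fitted concentration of half-maximal effect; plate controls were basal vehicle for no effect and high inhibitor control for full effect; nearly all actives have a fitted effect of over 50% in size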
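Steps: plate 2000 CHO-M1 cells per well and culture 16–30 h; add compound and lithium; incubate 30 min, 37C; add d2-IP1 tracer and Eu cryptate anti-IP1 antibody in lysis buffer; read after 10 min at room temperature.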
HPGD inh: HPGD (human) dehydrogenase inhibition; P15428; purified HPGD, NADH fluorescence kinetic, PGE2 substrate; Potency, µM, without a hit: top-dose activity change, negative = inhibition, most hits filed as inhibitors; 150,000 compounds, 4.3% hits; AID 894; active = well fitted inhibition curve with a large enough effect, not every such curve was filed as active; inconclusive = small, poorly fitted or top-dose-only effect, or another doubt; inactive = no such curve, though single readings can be large or run the other way; note: potency is the fitted concentration of half-maximal effect
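20 nM HPGD preincubated 15 min at room temperature with compound in 50 mM Tris-HCl pH 8, 0.01% Tween 20. Started with 1 mM NAD+ and 30 uM prostaglandin E2; NADH fluorescence (360/450 nm) read 5 times over 30-s intervals, last minus first.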
IMPase cell inh: IMPase inhibition in cells. 120,000 tested, under 10 active. CHO-M1 cells, IP1 accumulation, HTRF TR-FRET ratio. inhibition (IP1 accumulation), % at 46.1 µM; active = well fitted curve in the direction sought with a large enough effect in the signal ratio, not every such curve was filed as active; inconclusive = small, poorly fitted or top-dose-only effect, or a change in a side signal; inactive = no such curve, though single readings can be large or run the other way; the % refers to the signal ratio;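 note: cells stimulated with carbachol in lithium chloride buffer; plate controls were DMSO basal wells for no effect and reference inhibitor wells for full effect; higher means more IMPase inhibition seen as more IP1 and lower FRET ratio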
Target sequence (P97697 whole entry, looked up): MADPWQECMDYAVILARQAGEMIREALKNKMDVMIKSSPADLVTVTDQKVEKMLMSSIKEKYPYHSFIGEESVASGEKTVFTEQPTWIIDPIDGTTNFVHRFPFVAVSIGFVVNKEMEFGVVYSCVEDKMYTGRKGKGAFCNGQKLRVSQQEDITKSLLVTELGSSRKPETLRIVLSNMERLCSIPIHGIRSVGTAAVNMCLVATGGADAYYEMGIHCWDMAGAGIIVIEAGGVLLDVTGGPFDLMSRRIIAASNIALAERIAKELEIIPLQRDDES
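Elevated IP1 in lysates lowers TR-FRET signal (665/620 ratio and 620 channel reported). Cells were CHO-M1, given carbachol (50 uM as added) plus 50mM LiCl, pH 7.4, 30 min, 37C; compounds titrated up to 46 uM; AC50 by Hill equation.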
PNC inhibitor: blocks assembly of the perinucleolar compartment | PC3M PTB-GFP, PNC prevalence imaging, 16 h; stronger effect = lower value | activity change (PNC), negative = inhibition, % at 10 µM | 140,000 compounds, 3.1% hits;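 active = readout at or below -70, meaning at least 70% loss of cells showing the perinucleolar compartment, a nuclear body marking cancer cells; inconclusive = readout between -30 and a set limit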;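 note: plate controls were DMSO wells for no effect and camptothecin positive control wells for full effect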
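PC3M cells stably expressing PTB-GFP, 750–1000 cells/well, treated 16 h at 37 °C with compound (23 nl of library stock), in duplicate. After paraformaldehyde fixation and Hoechst stain, imaged at 20x; PNC prevalence scored by image analysis.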
* hit, by the source's call; [ ] = remark or other dose. Unless noted, calls come from the whole dose curve; as a rule, active = well fitted curve in the direction sought with a large enough effect; inconclusive = small, poorly fitted or top-dose-only effect, or another doubt; inactive = no such curve, though single readings can be large; an effect the other way counts as inactive or inconclusive. Unless noted, % is set by controls: 0 for no effect and ±100 for the full control effect.

What do the screens show for `CN(C)CCNC(=O)C(c1ccccc1)c1ccccc1`?
NPSR antag: 13%

Results for Cn1cccc1C(=O)N1CCC2(CCN(Cc3ccccc3)CC2)CC1 ?
ALDH1A1 inh: 1%; IMPase Li cell: 31%; HPGD inh: -1%

How did CCOC(=O)CC1Sc2ccccc2NC1=O (stereo not given) do in these assays?
ALDH1A1 inh: 1%; NPSR antag: -27%[46.1 µM]; IMPase Li cell: 0%[38.3 µM]; HPGD inh: -13%; IMPase cell inh: 0; PNC inhibitor: 15

Results for Cn1ccnc1SCC(=O)c1cc2ccccc2o1 ?
ALDH1A1 inh: 20µM*; NPSR antag: 3%[7.67 µM]; IMPase Li cell: -2%[38.3 µM]; HPGD inh: -20%; IMPase cell inh: 1; PNC inhibitor: inconclusive

Results for Cc1ccccc1CNS(=O)(=O)c1ccc2c(c1)OCCO2 ?
ALDH1A1 inh: -11%; NPSR antag: -2%; IMPase Li cell: 4%; HPGD inh: 25µM*; IMPase cell inh: 11; PNC inhibitor: -119*

How did O=C(O)CC1(CC(=O)Nc2ccc(F)c(Cl)c2)CCCCC1 do in these assays?
ALDH1A1 inh: 4µM*; NPSR antag: 35%

How did COCCNc1oc(COc2cccc(C)c2)nc1C#N do in these assays?
ALDH1A1 inh: 12%; NPSR antag: -7%[46.1 µM]; IMPase Li cell: 28%[38.3 µM]; HPGD inh: -12%; IMPase cell inh: 6; PNC inhibitor: inconclusive

How did COc1cccc(-c2nn3c(-c4ccco4)nnc3s2)c1 do in these assays?
ALDH1A1 inh: 3.5µM*; NPSR antag: -28%[46.1 µM]; IMPase Li cell: 11µM*; HPGD inh: inconclusive; IMPase cell inh: -7; PNC inhibitor: -14

Results for COC(=O)[C@@]1(Cc2ccc(OC)cc2)[C@H]2c3cc(C(=O)N4CCCC4)n(CCc4ccccn4)c3C[C@H]2CN1C(=O)c1ccccc1 ?
ALDH1A1 inh: -4%; IMPase Li cell: 5%; HPGD inh: -4%

What do the screens show for `CC1C[C@@]2(NC(=O)NC2=O)C(C)CN1C` (stereo not given in full)?
ALDH1A1 inh: 9%; NPSR antag: 4%[46.1 µM]; IMPase Li cell: 4%; HPGD inh: -15%; IMPase cell inh: 3; PNC inhibitor: -100*

How did O=C(CN1CCOCC1)N1CCN(c2nnc(-c3ccccc3)c3ccccc23)CC1 do in these assays?
ALDH1A1 inh: 13µM*; NPSR antag: -11%[46.1 µM]; IMPase Li cell: 22%[38.3 µM]; HPGD inh: 2%; IMPase cell inh: -2; PNC inhibitor: -12

Results for CCC(C)NC(=O)CSc1nc2cc3c(cc2c(=O)n1Cc1ccco1)OCO3 (stereo not given) ?
ALDH1A1 inh: inconclusive; NPSR antag: -9%; IMPase Li cell: -9%

What do the screens show for `C=CC(O)Cc1c(C)n[nH]c1C` (stereo not given)?
ALDH1A1 inh: 5%; NPSR antag: -2%[46.1 µM]; IMPase Li cell: -10%[38.3 µM]; HPGD inh: -3%; IMPase cell inh: -8; PNC inhibitor: 103

How did OC(c1cc(-c2ccc(Cl)cc2)nc2ccccc12)C1CCCCN1 (stereo not given) do in these assays?
ALDH1A1 inh: -11%; NPSR antag: inconclusive

Results for CN(C)c1ccnc2sc3c(NCC(O)CO)ncnc3c12 (stereo not given) ?
ALDH1A1 inh: inconclusive; NPSR antag: 6%; IMPase Li cell: -2%; HPGD inh: -1%; PNC inhibitor: 31

Results for CCN(CC)CCN(C)C(=O)CCc1nnc(-c2ccc(C)s2)o1 ?
ALDH1A1 inh: -92%; NPSR antag: -38%; IMPase Li cell: 21%

Results for CCN(CC)C(=O)CSc1nc(N)c2c3c(sc2n1)CC(C)CC3 (stereo not given) ?
ALDH1A1 inh: -12%; NPSR antag: inconclusive; IMPase Li cell: 20%[38.3 µM]; HPGD inh: 14µM*; IMPase cell inh: 0; PNC inhibitor: 20

Results for Cc1ccc(C2=NC(C)(C)N=C2SCC(=O)Nc2ccc(Cl)cc2)cc1 ?
ALDH1A1 inh: 22µM*; NPSR antag: -30%[46.1 µM]; IMPase Li cell: 46%[38.3 µM]; HPGD inh: -24%; IMPase cell inh: 1; PNC inhibitor: 34

Results for Cc1cc(/C=C(\C#N)C(=O)OCC#N)c(C)n1CC(C)C ?
ALDH1A1 inh: 25µM*; NPSR antag: 3%; IMPase Li cell: 13%

How did Cc1ccc(S(=O)(=O)N/N=C2/CC(c3ccccc3)Oc3ccccc32)cc1[N+](=O)[O-] (stereo not given) do in these assays?
ALDH1A1 inh: 7.1µM*; NPSR antag: inconclusive; IMPase Li cell: inconclusive; HPGD inh: -29%; IMPase cell inh: -7; PNC inhibitor: 16

Results for CC(=O)c1ccc2c(c1)C1C=CCC1C(c1ccncc1)N2 (stereo not given) ?
ALDH1A1 inh: 20µM*; NPSR antag: -15%[46.1 µM]; IMPase Li cell: 13%[38.3 µM]; HPGD inh: -6%; IMPase cell inh: 2; PNC inhibitor: -23

How did O=C(CCSc1ccccc1)Nc1ccc(OCc2ccccc2)cc1 do in these assays?
ALDH1A1 inh: 6%; NPSR antag: -8%[46.1 µM]; IMPase Li cell: -5%[38.3 µM]; HPGD inh: 0%; IMPase cell inh: 4; PNC inhibitor: 44

What do the screens show for `CN=c1scc(-c2ccc(F)cc2)n1/N=C/c1ccc(O)c(O)c1`?
ALDH1A1 inh: inconclusive; NPSR antag: 7%; IMPase Li cell: 12%

What do the screens show for `CCc1ccc(/C=C/C(=O)c2cc(Br)ccc(=O)c2O)cc1`?
ALDH1A1 inh: inconclusive; NPSR antag: -25%[46.1 µM]; IMPase Li cell: 11%[38.3 µM]; HPGD inh: 16µM*; IMPase cell inh: 1; PNC inhibitor: 36

How did COc1cccc(C2CC(c3ccccc3OC)n3ncnc3N2)c1 (stereo not given) do in these assays?
ALDH1A1 inh: 14%; NPSR antag: -8%[46.1 µM]; IMPase Li cell: 25%[38.3 µM]; HPGD inh: -15%; IMPase cell inh: 6; PNC inhibitor: 3

How did O=S(=O)(c1cnc(Cl)c(Br)c1)N1CCCCCC1 do in these assays?
ALDH1A1 inh: 8.9µM*; NPSR antag: -8%; IMPase Li cell: 8%; HPGD inh: -15%; PNC inhibitor: -5

How did CCC(Sc1nc(-c2ccccc2)c(C#N)c(=O)[nH]1)C(=O)Nc1nnc(C)s1 (stereo not given) do in these assays?
ALDH1A1 inh: inconclusive; NPSR antag: 5%[46.1 µM]; IMPase Li cell: 3.2µM*; HPGD inh: inconclusive; IMPase cell inh: inconclusive; PNC inhibitor: inconclusive
